These sequences were tested on VDR:RXRa (NR concentration 270 nM, RXRa partner concentration 90 nM) (assay: PBM binding z-score (relative to random genomic background probes); higher = stronger binding; sequences stand for … in GC…GCGATTGACAGCGTAGAATGAAGG).
Protocol: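 Protein-binding microarray (Agilent 4x180K custom design, double-stranded 60-nt probes: 5' GC cap, 34-nt variable region, 24-nt constant primer region; full probe sequence given). Purified or IVT nuclear receptor:RXRα heterodimers (3:1 NR:RXRα, mostly 270:90 nM) or homodimers were incubated for 1 h in PBS with 2% milk and no ligand, then detected with Alexa488 antibodies. Fluorescence from o1-orientation probes (~5 replicates averaged) was converted to z-scores against 500 random hg19 background probes. Variable regions are seed direct-repeat (DR0–DR5) sites, all their single-nucleotide variants and half-site ablations.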

Row | Sequence | PBM binding z-score
1 | TTACCAAGGTGAAAAGTCGTTGATGCACGCCTTG | 0.0875
2 | TCTGCTAGGTAAGTTGGTCAGCTAACGAGCTGCC | -0.464
3 | CGACCAAGGTGAACAAGGTCGTTGATTACTATTC | 6.02
4 | CCTAGTTGGTCAAAGTCACACACGCTATAGGTAC | 0.996
5 | CCTTGTTGGTCAGGAGGTCACACACCGGATATGA | 3.79
6 | CCGACTGGGGTAAGGTTACCATAACGCACAGCCA | 0.525
7 | GGAACGAGGGCATTCGAGTTGATGGCATGGCGAT | 3.36
8 | CGAACTAGGTCAGATCAGGACAGTGAAGGATGAT | 1.12
9 | TCTGGTAGATCAACAGGAGGTTAAGAAAGATCGA | 0.61
10 | CGTCCAAGGTCAATGCTAGGTCAATGAAAGCATT | 5.33
11 | CCTAGCAGGCCAGGGTCCCTCAAGCATTTCGCTT | -0.596
12 | AGTCAAAGTTCCCTAGGTAACGTAAGATTCAGCT | -0.251
13 | CCGACTGGGGCATAAGCTTACCATAAGCCAGCCC | -0.79
14 | GGAACGAGGCCATTCGAGTTGATAGCATGGCGAT | 1.43
15 | ACTAGCAGGCCAAGTTTGGGCCACTCAAACAAAG | -0.648
16 | ATCTCTAGGTAAGGATAGTTCAGTGAATGCAAAT | 0.733
17 | AGAATGAGGTTAAGATCAGGGACACAGAATACAT | 1.93
18 | CCTAGTTGGTCATGAGGTCACACACCGGATATGA | 4.97
19 | GCTTACGTGTCAAAGGTTATAGCATGAATAGAAT | 2.29
20 | CCGACTGGGGCAGAAAGGTTACCACACCATCCGG | 1.15

Row | Sequence | PBM binding z-score
21 | ACAGACAGGTGATGAAGGTAACTGAGGCTATCAT | 0.346
22 | ATATGTAGGTTAGCTGGGGTCATTCTGACTAGGC | 6.29
23 | AGAATGAGGTTACCAAAGATCTGGGAAACGCTTG | 0.954
24 | CCTAGTTGGTCAGGAGGACACACACCGGATATGA | 0.204
25 | GGTGCTAGGTCAGGTTGGTCAGCTAACGGGTACG | 1.25
26 | CCTGCTAGGTCAATGGTGAGCTAAAGCAGCTCGC | 0.217
27 | CCGACTGTGGCATAAGGTTACCATAAGCCAGCCC | 0.153
28 | TCATATAGGTAAACGTGAAAGTCGAACGATATGA | 0.503
29 | CCTGCTAGGTCTTGGTCAGCTAATCTACAGTATG | -0.434
30 | CAAACTAGGTCACCGGAAGGTCAAACTCCGCATG | 6.17
31 | GCTGCTAGGTCAGGTTGGTCATCTAACGGGTACG | 1.25
32 | TCTTGTAGATGAGCAGGTTAAGAAAGCTGGCCAA | -0.0672
33 | AGAATGAGGTTACGATCAGGGAAACAGAATACAT | 1.43
34 | CCTACTGGGCCAAGGTCATTGATCAGTCAAAGCA | 3.15
35 | CAAACTAGGTCGCGAAAGGTCAAAGTCGAATGAC | 5.94
36 | CAAACTAGGTCCAGAGGTCAAAGTCCGCTTCCCG | 5.14
37 | GCGATTGGGGCATCAGCAGGTTACCATAACTTAA | 0.0705
38 | CAGACTGGGGCAAGGTTACCATAACGCACAGCCA | 0.28
39 | CGAACTAGGTCATTGACAGGACGGTGAATAGTAA | 1.62
40 | TCGAGTAGGTTAGGGGCATTCTGAATGGCGTCGA | 0.242

From the supplement of paper PMC6555819
